Most compounds without a hit are left out; they make up all but 10% or so of the library.
MCF10A rereplic: A quantitative high throughput screen for small molecules that induce DNA re-replication in MCF 10a normal breast cells | MCF 10A DNA re-replication, Hoechst nuclear intensity, 48 h | Potency, µM (series often up to 46.1 µM), for the others: top-dose activity, positive = re-replication, usual class: activators | 2.9% of 350,000 active; note: % of control where 0% means no effect; nearly all actives have a fitted effect of over 50% in size
RORg inh: qHTS for inhibitors of ROR gamma transcriptional activity; Potency, µM (series often up to 53.6 µM), without a hit: at the highest dose activity change, negative = inhibition, most hits filed as inhibitors; 5.4% of 310,000 active; AID 2551, 2010; Drosophila S2 Gal4-RORgamma UAS-luciferase reporter, 20 h; note: % is set by controls: 0 for no effect and ±100 for the full control effect; nearly all actives have a fitted effect of over 60% in size
Target sequence (P51450 whole entry, looked up, the tested form may be a part): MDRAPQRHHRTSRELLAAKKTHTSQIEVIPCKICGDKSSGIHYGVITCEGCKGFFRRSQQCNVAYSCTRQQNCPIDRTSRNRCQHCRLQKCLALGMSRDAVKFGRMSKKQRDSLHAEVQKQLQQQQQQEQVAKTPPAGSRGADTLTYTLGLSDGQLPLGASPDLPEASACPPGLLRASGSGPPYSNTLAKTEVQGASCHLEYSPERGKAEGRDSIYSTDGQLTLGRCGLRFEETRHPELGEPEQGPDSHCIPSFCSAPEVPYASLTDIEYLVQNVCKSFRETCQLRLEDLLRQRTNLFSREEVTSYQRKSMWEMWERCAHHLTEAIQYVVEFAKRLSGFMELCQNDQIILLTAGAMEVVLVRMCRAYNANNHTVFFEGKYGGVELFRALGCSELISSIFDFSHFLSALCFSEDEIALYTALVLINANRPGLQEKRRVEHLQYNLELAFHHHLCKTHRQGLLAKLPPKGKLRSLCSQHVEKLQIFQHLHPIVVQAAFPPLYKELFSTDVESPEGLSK
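Luminescence from a UAS-regulated Photinus luciferase reporter in stably transfected Drosophila Schneider cells is measured; decreased signal marks ROR gamma inhibition. Fusion expression is induced by 700 uM copper sulfate for 20 hr.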
Gal4-VP16 FLuc: VP16 counterscreen qHTS for inhibitors of ROR gamma transcriptional activity; Potency, µM (highest dose often 53.6 µM), for the others: at the highest dose activity, negative = inhibition, usual class: inhibitors; 3.5% of 310,000 active; Drosophila S2 Gal4-VP16 UAS-luciferase, luminescence, 20 h;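 note: Gal4-VP16 expression switched on by copper sulfate through the metallothionein promoter; % is set by controls: 0 for no effect and ±100 for the full control effect; nearly all actives have a fitted effect of over 50% in size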
ELG1 repair inh: qHTS screen for small molecules that inhibit ELG1-dependent DNA repair in human embryonic kidney (HEK293T) cells expressing luciferase-tagged ELG1; HEK293T ELG1-luciferase reporter, luminescence, 16 h; DNA damage induced by 5-fluorouridine; Potency, µM (series often up to 46.1 µM), for the others: at the top dose activity change, negative = inhibition, actives largely listed as inhibitors; 2.3% of 330,000 active; note: % is set by controls: 0 for no effect and ±100 for the full control effect; nearly all actives have a fitted effect of over 55% in size
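In this reporter screen, reduction of luminescence relative to DMSO vehicle indicated activity. Compounds and 5-fluorouridine were added together to 2,000 cells per well, incubated for 16 hr at 37 °C, then developed with ONE-Glo.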
SW480 rerep: A quantitative high throughput screen for small molecules that induce DNA re-replication in SW480 colon adenocarcinoma cells. SW480 DNA re-replication, Hoechst DNA content imaging, 48 h. Potency, µM (doses to about 46.1 µM), inactives show at the highest dose re-replication activation, actives largely listed as activators. 1.8% of 340,000 active. AID 624297, 2012; note: % of control where 0% means no effect; nearly all actives have a fitted effect of over 55% in size
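SW480 cells exposed to compounds for 48 hr at 37 C, 5% CO2, then Hoechst-stained 40 min. Nuclear DNA content imaged by fluorescence scanning (405 nm excitation, 500-530 nm emission); re-replication scored as increased high-intensity nuclei.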
Numbers without * were called inactive; u = inconclusive; x = not tested or not shown; [ ] = remark or other dose. Calls come from the whole dose curve; as a rule, active = well fitted curve in the direction sought with a large enough effect; inconclusive = small, poorly fitted or top-dose-only effect, or another doubt; inactive = no such curve, though single readings can be large; an effect the other way counts as inactive or inconclusive. Potency is the fitted concentration of half-maximal effect.

SMILES	MCF10A rereplic	RORg inh	Gal4-VP16 FLuc	ELG1 repair inh	SW480 rerep
O=C(CSc1nc(=O)n2ccccc2n1)N1CCCCCC1	-2%	x	x	24%	-7%
O=C(c1ccccc1)N1CCOC(O)(c2ccccc2)C1c1ccccc1 (stereo unspecified)	14%	x	x	x	u
CCOc1ccccc1/C=C(\C(=O)O)c1ccc(S(=O)(=O)N2CCCCC2)s1	0%	x	x	2%	-2%
CCCSC1=C(C#N)C(c2ccc(OC)cc2)C2=C(CC(C)(C)CC2=O)N1 (stereo unspecified)	u	u	-16%	-8%	10%
COc1ccc(/C=N/Nc2nnc(C)n2N)cc1OC	u	11µM*	u	4%	u
COc1cccc(N2CCN(C(=O)CCn3c(=S)[nH]c4cc5c(cc4c3=O)OCO5)CC2)c1	x	-13%	7%	-1%	x
CSCCC(NC(=O)COc1ccccc1)C(=O)N(C)Cc1ccc(SC)cc1 (stereo unspecified)	7%	x	x	u	-2%
Cc1cc(NC(=O)COC(=O)C(Nc2ccc(C(F)(F)F)cc2Cl)C(C)C)no1 (stereo unspecified)	21µM*	u	u	u	23%
O=C(N/N=C/c1ccc(O)cc1)c1cncc(Br)c1	-1%	-16%	-3%	13%	-2%
O=C1N(c2cccc(Cl)c2)C(c2ccccc2)N2CCCN12 (stereo unspecified)	9%	-25%	5%	6%	8%
COCc1c(C(=O)N2CCN(Cc3nc4ccccc4s3)CC2)oc2ccccc12	15%	x	x	2%	2%
CC(C)c1nc(SCC(=O)c2ccc(F)cc2)c2ccccc2n1	3.3µM*	5.6µM*	u	u	u
COc1ccc(NC(=O)CN(C)C(=O)c2cc(-c3ccc(Cl)cc3)nc3ccccc23)cc1	18µM*	x	x	u	9%
COc1ccc2sc(N(CCCN(C)C)C(=O)c3ccc(S(=O)(=O)N4CCc5ccccc5C4)cc3)nc2c1	u	x	x	u	30%
CCOC(=O)N1CCC(NC(=O)c2cc3c(-c4ccc(OC)c(OC)c4)nn(C)c3s2)CC1	u	6%	-21%	7.3µM*	-5%
COc1ccc(OCCCC(=O)Nc2ccc3c(c2)OCCO3)cc1	21µM*	-9%	-8%	u	27%
COc1ccc(NC(=S)N2CCN(S(=O)(=O)c3ccc(OC)cc3)CC2)cc1	2%	5%	-6%	-18%	-5%
CCn1c(=O)c(C(=O)NNS(=O)(=O)c2ccc(Cl)cc2)c(O)c2ccccc21	u	19%	-27%	16%	-8%
C=CCN(CC=C)S(=O)(=O)c1ccc(NC(=S)NC(=O)C2CC2)cc1	17%	11µM*	u	u	116%
COc1ccc(C2N=C(c3ccccc3)NC(c3ccccc3)=N2)cc1	2.6µM*	u	-5%	-2%	u
O=C(Nc1cc(S(=O)(=O)N2CCOCC2)ccc1N1CCOCC1)c1cc2c(s1)CCC2	-1%	25%	6%	u	-3%
Cc1ccc(O)c(C(=O)CC(=O)c2cccc(F)c2)c1	u	7.9µM*	7.1µM*	u	9%
Cc1cc(Br)c(OCc2ccc(C(=O)N/N=C3\CC4CC=CC34)cc2)c(Br)c1 (stereo unspecified)	15%	7.9µM*	u	-16%	-3%
Cc1csc(N/N=C/c2ccc([N+](=O)[O-])cc2)n1	1%	-52%	-24%	u	1%
CCOc1ccccc1C(=O)N/N=C/c1cccc2cccnc12	1%	5µM*	u	u	u
SMILES	MCF10A rereplic	RORg inh	Gal4-VP16 FLuc	ELG1 repair inh	SW480 rerep
CCc1ccc(O)c(N=Cc2ccccc2O)c1	u	13µM*	-28%	-1%	u
CN(C)CCN=Cc1c(O)n(Cc2ccc3c(c2)OCO3)c(=O)c2ccccc12	-41%	u	-9%	-1%	-3%
COc1cccc([C@@H]2Oc3ccc(OC)cc3/C(=N/O[C@@H](C)c3cn([C@H]4COC[C@H]4O)nn3)[C@@H]2O)c1	x	6%[10 µM]	4%[10 µM]	x	x
O=C(CNC(=O)N1CC(=O)Nc2ccccc21)Nc1ccc(F)c(Cl)c1	-2%	0%	-11%	-1%	-15%
CCOC(=O)N1CCN(C(=O)CCCCCn2c(=S)[nH]c3ccsc3c2=O)CC1	4%	11µM*	u	0%	3%
Cc1cccc(-n2ncc3c(NCc4ccccn4)ncnc32)c1	7%	24%	-11%	u	-1%
COc1ccc(/[N+]([O-])=C/c2ccoc2)cc1	-13%	x	x	u	-5%
COc1ccc2[nH]c(=O)c(CN(Cc3cccs3)S(=O)(=O)c3cccc4nsnc34)cc2c1	u	19%[0.365 µM]	x	1.3µM*	u
O=C(CC12CC3CC(CC(C3)C1)C2)Nc1nncs1	20%	-11%	-6%	9%	4%
CC(=O)c1c(C)[nH]c(C(=O)COC(=O)c2c(-c3ccccc3)noc2C)c1C	u	x	x	21µM*	-5%
CC1CC1C(=O)Nc1nc(-c2cccs2)c(-c2cccs2)s1 (stereo unspecified)	u	10µM*	12%	11%	-5%
COc1ccc(C2C3=C(CC(C)(C)CC3=O)Oc3ncn(Cc4ccccc4)c(=N)c32)cc1 (stereo unspecified)	16µM*	-2%	12%	u	u
Cc1noc(/C=C/N(C)C)c1S(=O)(=O)N1CCC(C(=O)O)CC1	1%	-22%	-2%	-4%	-11%
O=C(NN1CCOCC1)NC12CC3CC(CC(C3)C1)C2	1%	13%	2%	u	-6%
CC1Oc2cc3oc4c(O)c(O)ccc4c(=O)c3c(O)c2C1(C)C (stereo unspecified)	15%	x	x	x	u
O=C(N[C@@H](Cc1ccccc1)C(=O)OCc1ccccc1)c1nc[nH]c1C(=O)N1CCN(c2ccccc2)CC1	u	10µM*	u	-11%	23%
Cc1csc(NC(=O)CSc2nc3ccccc3s2)n1	5%	-29%	-13%	-4%	-9%
CC(Oc1cccc2cccnc12)C(=O)N/N=C/c1ccc2c(c1)OCO2 (stereo unspecified)	4%	x	x	x	-1%
COc1cccc(Nc2nc(N)nc(-c3oc4ccccc4c3C)n2)c1	7.3µM*	0%	-9%	0%	13µM*
COc1ccc(/C=N/Nc2nc(=O)[nH]nc2C)cc1OC	u	11µM*	8%	-7%	2.9µM*
Cc1ccc2c(c1)CCCN2C(=O)CCc1nc2ccccc2c(=O)[nH]1	u	x	x	u	8.9µM*

High-throughput results (PubChem BioAssay)
